Assay [1] is described as follows: yeast TOR pathway RPL19A-GFP modulators, primary screen, cell-based, S. cerevisiae, multiplex flow cytometry (AID 1862; in the data active means percent of DMSO control GFP below about 86%;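 further: lower values mimic rapamycin by blocking the RPL19A rise seen in DMSO cells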). To be noted: S. cerevisiae RPL19A-GFP strain, flow cytometry fluorescence, 3 h; at 10 µM; stronger effect = lower value.
The nature of assay [2]: modulators of MEP2-GFP levels in yeast, primary screen, S. cerevisiae, multiplex flow cytometry (AID 1867;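 active means GFP response, as percent of the DMSO control, above the screen-wide mean plus 3 SD, about 139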;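 further: median GFP channel fluorescence of barcode-gated MEP2-GFP cells measured by flow cytometry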). Conditions: S. cerevisiae MEP2-GFP strain, 3 h, at 10 µM, stronger effect = higher value, 100% means same as DMSO wells.
Assay [3] is described as follows: modulators of CIT2-GFP expression in yeast, primary screen, S. cerevisiae, GFP fusion, multiplex flow cytometry (AID 1870;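 active means percent response above a set limit, the screen-wide mean plus 3 SD, cut at about 130% in these data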;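 further: barcoded CIT2-GFP strain pooled with four other GFP strains with rapamycin as positive control; median GFP fluorescence per well over plate mean of DMSO wells so 100% = DMSO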). Conditions: 3 h, at 10 µM, stronger effect = higher value.
Assay [4] in a line: modulators of LAP4-GFP expression in yeast, primary screen, S. cerevisiae, multiplex flow cytometry (AID 1873;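 active means GFP signal, as percent of the solvent control, above the screen mean plus 3 SD, about 149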). Conditions: 3 h, at 10 µM, stronger effect = higher value.
Assay [5] in a line: modulators of AGP1-GFP expression in yeast TOR pathway, primary screen, cell-based, multiplex flow cytometry, S. cerevisiae (AID 1887;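 active means GFP signal above the screen-wide mean plus 3 SD, that is over about 124.5% of the solvent control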;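 further: AGP1-GFP fusion strain of S. cerevisiae within a five-strain barcoded multiplex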). To be noted: 3 h, at 10 µM, stronger effect = higher value.
Assay [6] is described as follows: inhibitors of CD8+ T cell-vesicle binding, pilot screen, LFA-1/ICAM-1 modulator project, MLPCN validation set, flow cytometry (AID 2523;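 active means response below a set limit, under 55% cells CD8-positive and vesicle-bound, and CD8 cells' 90th-percentile brightness under 279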;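 on vesicle binding response: mean PE anti-B7-1 fluorescence of CD8+ cells relative to row control; 100% = QL9-loaded vesicles with DMSO vehicle in the same plate row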). Conditions: 2C mouse CD8+ T cells, at 7 µM, stronger effect = lower value; double positive events: measured here: CD8+/vesicle+ event percentage.
Assay [7] has as its target Integrin beta-1 (Homo sapiens) + Integrin alpha-4 (Homo sapiens) (UniProt P13612+P05556). The assay is described as follows: inhibition of HUTS-21 binding to VLA-4, pilot screen, VLA-4 allosteric modulator project, U937 cells, HUTS-21 mAb, flow cytometry, validation set (AID 2674;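 active means inhibition above 50%, about 3 SD of the validation set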;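 further: antibody binding induced by the VLA-4 ligand LDV present at three times its Kd; 0% = LDV ligand with antibody and no compound and 100% = antibody without LDV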). Conditions: HUTS-21 LIBS mAb binding, at 6.7 µM, stronger effect = higher value, binding induced by LDV ligand.

Assay [8] in a line: superoxide lowering in aged yeast cells, pilot screen, validation compound set (AID 2706;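 active means superoxide response below 65% of plate, a cut near 3 SD across the whole screen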;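 further: yeast exposed to compound for one week at 30 degrees C before staining; 100% = mean of all compound wells on the same plate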). To be noted: S. cerevisiae aging, superoxide DHE fluorescence; at 10 µM; stronger effect = lower value.
The target in assay [9] is Beta-adrenergic receptor kinase 1 (Homo sapiens) (UniProt P25098). Description: GRK2 binders displacing RNA aptamer, biochemical, validation, human GRK2, bead flow cytometry (AID 488806;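 active means aptamer binding inhibition above 30%, about 3 SD of noise from non-fluorescent compounds; inactive means inhibition at or below 30%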). To be noted: bead-bound GRK2, FAM-aptamer displacement, at 10 µM, stronger effect = higher value.
Sequence of Beta-adrenergic receptor kinase 1 (Homo sapiens) (P25098 whole entry, looked up): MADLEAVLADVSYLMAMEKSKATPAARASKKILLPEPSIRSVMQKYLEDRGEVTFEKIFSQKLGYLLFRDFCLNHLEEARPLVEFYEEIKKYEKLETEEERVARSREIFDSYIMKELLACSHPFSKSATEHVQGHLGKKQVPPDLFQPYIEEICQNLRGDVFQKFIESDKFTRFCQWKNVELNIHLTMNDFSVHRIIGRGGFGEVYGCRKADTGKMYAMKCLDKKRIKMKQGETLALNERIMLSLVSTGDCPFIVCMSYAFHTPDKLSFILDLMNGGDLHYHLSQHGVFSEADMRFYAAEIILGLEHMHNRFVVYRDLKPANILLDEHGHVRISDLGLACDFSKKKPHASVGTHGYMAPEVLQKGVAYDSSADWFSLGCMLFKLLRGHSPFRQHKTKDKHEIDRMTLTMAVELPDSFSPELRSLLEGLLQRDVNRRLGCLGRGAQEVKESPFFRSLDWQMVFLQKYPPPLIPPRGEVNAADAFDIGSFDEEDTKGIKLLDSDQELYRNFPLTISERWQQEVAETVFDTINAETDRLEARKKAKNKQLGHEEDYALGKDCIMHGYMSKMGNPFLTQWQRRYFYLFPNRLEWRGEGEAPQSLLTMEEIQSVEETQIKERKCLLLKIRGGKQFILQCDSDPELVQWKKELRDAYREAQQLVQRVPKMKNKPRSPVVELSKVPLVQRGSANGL
Assay [10] addresses Beta-2 adrenergic receptor (Homo sapiens) (UniProt P07550). The assay is described as follows: beta2AR agonists driving receptor internalization, pilot screen, cell-based, FAP fluorogen, flow cytometry, validation set (AID 504459;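 active means percent response above 42, roughly 3 SD of non-fluorescent test compounds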;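 further: agonist-driven loss of surface beta2AR via internalization measured by FAP dye flow cytometry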). To be noted: Am2.2-beta2AR cells, FAP surface receptor flow cytometry; at 10 µM; stronger effect = higher value.
Assay [11] concerns the target AP-2 complex subunit beta (Homo sapiens) (UniProt P63010). Description: inhibitors of arrestin peptide binding to AP2, pilot screen, biochemical, validation set, GST-AP2 beads, flow cytometry (AID 504541;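 active means inhibition above 54%, about 3 SD of non-fluorescent compounds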;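 further: AP2 carries R879A mutation and is captured from E. coli lysate; bead-bound FITC arrestin peptide fluorescence measuring arrestin peptide binding to AP2; 0% = DMSO wells and 100% = excess unlabeled arrestin peptide control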). To be noted: FITC arrestin peptide, at 10 µM, stronger effect = higher value, AP2 beta2 appendage fragment, R879A mutant.
The nature of assay [12]: yeast V-ATPase proton transport modulators, S. cerevisiae, pHLuorin, HTS validation (AID 504600; in the data active means response above about 15%;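 further: plate controls were DMSO for no effect and reference compound for full effect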). To be noted: S. cerevisiae pHLuorin cytosolic pH, at 10 µM, stronger effect = higher value.
The test system of assay [13] is anti-desmoglein-3 scFv antibody binding to human DSG3. The assay is described as follows: inhibitors of anti-DSG3 scFv binding to DSG3, pilot screen, biochemical, validation compound set, bead-based, flow cytometry (AID 588368;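 active means binding below the plate cutoff, the plate median minus 3 SD, with a reading above zero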;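 further: signal is the median channel fluorescence of bead-bound GFP antibody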). To be noted: Protein G beads, DSG3-Fc, scFv-GFP binding, at 10 µM, stronger effect = lower value.
The nature of assay [14]: inhibitors of fungal efflux pumps CDR1, CDR2, MDR1, pilot screen, validation compound set, multiplex, phenotypic (AID 588506;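 active means efflux inhibition above 0.42, the validation set average plus 4 SD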;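 further: Nile Red retained in cells so higher fluorescence means more efflux inhibition; 0 = negative control wells and 1 = enniatin B 25 µM full block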). To be noted: S. cerevisiae pump-expressing triplex, Nile Red efflux flow cytometry; at 10 µM; stronger effect = higher value; the pumps come from Candida albicans.
In assay [15] the target is ATP-binding cassette sub-family B member 6 (Homo sapiens) (UniProt Q9NP58). The assay is described as follows: ABCB6 transporter inhibitors, pilot screen, K562-ABCB6 cells, flow cytometry, validation set (AID 588550;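 active means inhibition above the screen-wide mean plus 3 SD, about 51%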;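 further: 0% = DMSO wells and 100% = benzethonium chloride 70 µM positive control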). Conditions: K562-ABCB6 porphyrin accumulation, 1 h, at 10 µM, stronger effect = higher value.
Sequence of ATP-binding cassette sub-family B member 6 (Homo sapiens) (Q9NP58 whole entry, looked up): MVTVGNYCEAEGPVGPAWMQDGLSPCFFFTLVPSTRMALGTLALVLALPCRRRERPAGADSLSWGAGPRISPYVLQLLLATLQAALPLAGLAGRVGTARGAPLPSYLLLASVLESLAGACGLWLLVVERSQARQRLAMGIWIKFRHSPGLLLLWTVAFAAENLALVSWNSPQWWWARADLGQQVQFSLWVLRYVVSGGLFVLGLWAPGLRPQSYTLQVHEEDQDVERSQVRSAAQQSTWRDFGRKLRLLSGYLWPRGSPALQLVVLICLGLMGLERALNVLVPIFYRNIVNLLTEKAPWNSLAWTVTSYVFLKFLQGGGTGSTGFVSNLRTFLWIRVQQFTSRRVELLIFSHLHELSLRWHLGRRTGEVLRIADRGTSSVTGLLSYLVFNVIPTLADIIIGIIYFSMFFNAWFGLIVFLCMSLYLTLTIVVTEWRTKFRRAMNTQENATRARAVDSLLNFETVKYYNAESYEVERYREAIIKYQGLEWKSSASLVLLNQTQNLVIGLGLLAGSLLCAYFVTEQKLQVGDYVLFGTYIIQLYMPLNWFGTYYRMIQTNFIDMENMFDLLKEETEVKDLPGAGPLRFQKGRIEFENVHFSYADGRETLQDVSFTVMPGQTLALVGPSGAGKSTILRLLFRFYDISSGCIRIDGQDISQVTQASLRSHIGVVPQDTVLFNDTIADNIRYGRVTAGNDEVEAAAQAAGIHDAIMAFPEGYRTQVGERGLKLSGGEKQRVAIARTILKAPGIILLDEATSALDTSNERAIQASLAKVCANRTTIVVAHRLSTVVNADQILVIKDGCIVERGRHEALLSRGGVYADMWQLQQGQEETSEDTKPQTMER
A short description of assay [16]: promoters of myeloid differentiation in arrested cells, primary screen, cell-based, GFP/MAC1 double positive, flow cytometry, validation set (AID 588685).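 Further: compound exposure lasts four days before antibody staining and flow analysis; 0% = DMSO wells and 100% = 5 µM fulvestrant positive control.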 Conditions: ER-HoxA9 marrow cells, stronger effect = higher value, normalized: vehicle 0, fulvestrant 100.

Records with an inconclusive call do not appear. Active and inactive are the calls of the source.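 How the source made its calls, unless noted: active means differentiation response of at least 50%, scaled between solvent and reference control, from cells with both markers; inactive means the rest.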

Sequence of AP-2 complex subunit beta (Homo sapiens) (P63010 whole entry, looked up, the tested form may be a part, one chain of several): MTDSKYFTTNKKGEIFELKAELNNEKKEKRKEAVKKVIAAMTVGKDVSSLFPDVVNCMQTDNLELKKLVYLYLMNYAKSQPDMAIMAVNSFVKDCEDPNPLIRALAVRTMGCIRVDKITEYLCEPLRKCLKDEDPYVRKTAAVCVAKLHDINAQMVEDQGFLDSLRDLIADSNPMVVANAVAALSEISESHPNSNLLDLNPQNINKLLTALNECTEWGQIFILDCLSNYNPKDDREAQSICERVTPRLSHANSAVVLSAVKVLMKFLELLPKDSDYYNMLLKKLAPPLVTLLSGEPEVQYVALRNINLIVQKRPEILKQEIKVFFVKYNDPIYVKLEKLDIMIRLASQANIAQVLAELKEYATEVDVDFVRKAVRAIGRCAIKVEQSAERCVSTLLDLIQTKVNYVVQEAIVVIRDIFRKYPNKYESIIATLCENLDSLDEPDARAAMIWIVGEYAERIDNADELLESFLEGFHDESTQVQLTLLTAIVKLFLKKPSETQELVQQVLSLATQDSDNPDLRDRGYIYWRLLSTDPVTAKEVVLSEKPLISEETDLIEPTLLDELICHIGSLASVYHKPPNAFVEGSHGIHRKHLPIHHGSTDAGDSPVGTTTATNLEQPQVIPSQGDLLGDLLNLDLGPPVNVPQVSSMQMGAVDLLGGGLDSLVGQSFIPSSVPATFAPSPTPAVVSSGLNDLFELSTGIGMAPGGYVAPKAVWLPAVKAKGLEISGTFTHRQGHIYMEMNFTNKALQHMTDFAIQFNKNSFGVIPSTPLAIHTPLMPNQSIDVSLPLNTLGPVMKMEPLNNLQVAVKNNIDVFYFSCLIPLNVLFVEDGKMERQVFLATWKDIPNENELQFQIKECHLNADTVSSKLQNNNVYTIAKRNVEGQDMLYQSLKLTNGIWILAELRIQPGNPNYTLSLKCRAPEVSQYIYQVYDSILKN
Sequence of Integrin beta-1 (Homo sapiens) + Integrin alpha-4 (Homo sapiens) (P05556 whole entry, looked up): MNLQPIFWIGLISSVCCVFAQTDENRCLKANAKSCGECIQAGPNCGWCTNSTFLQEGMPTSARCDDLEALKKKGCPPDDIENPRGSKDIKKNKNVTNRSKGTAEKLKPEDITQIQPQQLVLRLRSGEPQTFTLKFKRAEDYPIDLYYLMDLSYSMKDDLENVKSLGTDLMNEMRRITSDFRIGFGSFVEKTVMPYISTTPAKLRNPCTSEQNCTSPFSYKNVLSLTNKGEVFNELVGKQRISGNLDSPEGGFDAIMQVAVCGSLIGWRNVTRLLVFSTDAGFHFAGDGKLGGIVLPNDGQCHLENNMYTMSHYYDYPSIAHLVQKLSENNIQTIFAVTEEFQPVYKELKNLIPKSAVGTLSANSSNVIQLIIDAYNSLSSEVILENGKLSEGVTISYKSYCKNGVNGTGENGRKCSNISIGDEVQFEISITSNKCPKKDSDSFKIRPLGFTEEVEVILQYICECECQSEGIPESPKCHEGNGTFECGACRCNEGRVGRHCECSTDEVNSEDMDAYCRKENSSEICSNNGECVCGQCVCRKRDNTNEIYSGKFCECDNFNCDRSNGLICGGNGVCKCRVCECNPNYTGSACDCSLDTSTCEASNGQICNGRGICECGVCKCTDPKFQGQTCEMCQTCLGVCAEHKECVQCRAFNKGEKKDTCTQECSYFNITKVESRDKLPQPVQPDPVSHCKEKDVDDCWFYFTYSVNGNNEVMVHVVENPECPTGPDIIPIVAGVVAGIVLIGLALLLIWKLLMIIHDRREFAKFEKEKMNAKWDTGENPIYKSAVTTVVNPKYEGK
Sequence of Integrin beta-1 (Homo sapiens) + Integrin alpha-4 (Homo sapiens) (P13612 whole entry, looked up): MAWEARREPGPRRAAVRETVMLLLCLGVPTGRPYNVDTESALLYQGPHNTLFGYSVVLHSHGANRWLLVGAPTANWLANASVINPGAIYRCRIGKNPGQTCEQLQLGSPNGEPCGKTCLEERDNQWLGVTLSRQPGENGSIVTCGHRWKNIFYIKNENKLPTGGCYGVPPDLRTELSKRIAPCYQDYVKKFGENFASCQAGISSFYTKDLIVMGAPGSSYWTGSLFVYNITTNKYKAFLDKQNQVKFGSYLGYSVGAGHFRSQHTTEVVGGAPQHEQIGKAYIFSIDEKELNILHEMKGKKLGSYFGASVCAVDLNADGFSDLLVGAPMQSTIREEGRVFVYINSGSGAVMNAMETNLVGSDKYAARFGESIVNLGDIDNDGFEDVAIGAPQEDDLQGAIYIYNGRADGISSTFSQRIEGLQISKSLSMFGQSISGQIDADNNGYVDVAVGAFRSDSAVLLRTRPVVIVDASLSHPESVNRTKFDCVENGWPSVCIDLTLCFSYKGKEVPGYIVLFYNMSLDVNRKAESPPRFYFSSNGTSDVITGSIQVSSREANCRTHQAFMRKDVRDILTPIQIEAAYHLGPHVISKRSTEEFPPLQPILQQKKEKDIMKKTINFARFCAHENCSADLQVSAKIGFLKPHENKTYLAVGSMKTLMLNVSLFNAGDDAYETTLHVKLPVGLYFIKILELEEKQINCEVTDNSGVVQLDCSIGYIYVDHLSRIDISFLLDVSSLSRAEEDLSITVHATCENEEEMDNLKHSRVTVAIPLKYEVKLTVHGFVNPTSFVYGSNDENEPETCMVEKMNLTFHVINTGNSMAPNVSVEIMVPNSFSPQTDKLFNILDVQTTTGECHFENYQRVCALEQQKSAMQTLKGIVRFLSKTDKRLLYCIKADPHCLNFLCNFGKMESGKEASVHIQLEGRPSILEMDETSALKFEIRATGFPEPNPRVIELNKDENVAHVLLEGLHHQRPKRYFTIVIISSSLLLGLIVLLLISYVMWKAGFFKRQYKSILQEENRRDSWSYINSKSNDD
Sequence of Beta-2 adrenergic receptor (Homo sapiens) (P07550 whole entry, looked up): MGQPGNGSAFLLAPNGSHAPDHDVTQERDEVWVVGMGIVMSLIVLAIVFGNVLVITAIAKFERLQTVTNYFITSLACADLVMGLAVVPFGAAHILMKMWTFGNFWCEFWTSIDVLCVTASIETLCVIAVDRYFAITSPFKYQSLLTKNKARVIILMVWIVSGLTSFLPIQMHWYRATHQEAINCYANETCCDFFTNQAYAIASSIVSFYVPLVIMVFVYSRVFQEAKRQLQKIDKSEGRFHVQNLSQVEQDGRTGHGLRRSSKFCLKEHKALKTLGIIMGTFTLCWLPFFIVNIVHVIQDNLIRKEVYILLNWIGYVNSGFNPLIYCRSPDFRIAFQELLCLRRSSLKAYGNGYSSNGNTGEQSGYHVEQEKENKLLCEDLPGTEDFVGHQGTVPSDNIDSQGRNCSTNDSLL

With `Cc1c(OCC(F)(F)F)ccnc1CS(=O)c1nc2ccccc2[nH]1` (stereo not drawn), in assay [1], the percent of DMSO control GFP was 95.1% (inactive). The GFP response vs DMSO in assay [2] was 101% (inactive); in assay [4], 119% (inactive). Besides, the percent response of DMSO control in assay [3] was 97% (inactive). Further, the GFP response, % of DMSO in assay [5] is 118% (inactive). In assay [6], this molecule had a double positive events of 58.8%. In addition, the vesicle binding response in assay [6] is 153% (inactive). For the same molecule, the inhibition was -64.1% (inactive) in [7], -4.09% (inactive) in [11] and -6% (inactive) in assay [15]. In addition, in assay [8], the superoxide response (% of plate) is 111% (inactive). For the same molecule, in assay [9], the aptamer binding inhibition is 1% (inactive). The response in [10] was 24.6% (inactive); in assay [12] it was -4.18% (inactive). Moreover, in assay [13], the binding (% of control) is 106% (inactive). For the same molecule, the efflux inhibition (fraction of control) in assay [14] was 0.04 (inactive). Further, the differentiation response in [16] was -4% (inactive).
As to `COc1ccc(C(=O)Nc2cccc3cccnc23)cc1OC`, the percent of DMSO control GFP in [1] is 102% (inactive). Moreover, the GFP response vs DMSO in [2] was 105% (inactive); in [4], 119% (inactive). Further, in assay [3], the percent response of DMSO control is 105% (inactive). In addition, the GFP response, % of DMSO in [5] was 96.3% (inactive). The double positive events in [6] worked out at 49.8%. Also, in [6], the vesicle binding response was 156% (inactive). In addition, the inhibition in [7] was -18.5% (inactive); in assay [11], -6.27% (inactive); in assay [15] it was 0% (inactive). The superoxide response (% of plate) in assay [8] is 103% (inactive). In addition, in assay [9], the aptamer binding inhibition is -4% (inactive). The response was 10.2% (inactive) in assay [10] and -0.52% (inactive) in [12]. Moreover, the binding (% of control) in assay [13] was 103% (inactive). Further, the efflux inhibition (fraction of control) in [14] is -0.33 (inactive). In addition, the differentiation response in assay [16] is -17.7% (inactive).
For `COc1ccc(/C=C(/C#N)c2cccnc2)cc1OC`, the percent of DMSO control GFP in [1] was 101% (inactive). Moreover, the GFP response vs DMSO is 104% (inactive) in assay [2] and 99.4% (inactive) in assay [4]. Besides, the percent response of DMSO control in assay [3] was 94.9% (inactive). In assay [5], the GFP response, % of DMSO is 99.1% (inactive). The double positive events in [6] was 54.1%. Also, the vesicle binding response in [6] is 6.8% (active). The inhibition in assay [7] is -13.2% (inactive); in [11], 23.7% (inactive); in assay [15], 2% (inactive). The superoxide response (% of plate) in assay [8] was 98.6% (inactive). For the same molecule, in [9], the aptamer binding inhibition was 3% (inactive). The response in assay [10] was -1.52% (inactive); in assay [12], 0.34% (inactive). Also, the binding (% of control) in [13] is 105% (inactive). Besides, the efflux inhibition (fraction of control) in [14] is 0.42 (inactive). Besides, in assay [16], the differentiation response was 17.1% (inactive).
As to `CCN(CC)CCOC(=O)C(c1ccccc1)c1ccccc1`, the percent of DMSO control GFP in assay [1] was 102% (inactive). Also, the GFP response vs DMSO was 108% (inactive) in assay [2] and 90.1% (inactive) in [4]. In addition, the percent response of DMSO control in [3] is 91.9% (inactive). In [5], the GFP response, % of DMSO is 95.6% (inactive). In addition, in assay [6], the double positive events was found to be 59.4%. In addition, the vesicle binding response in assay [6] is 91.8% (inactive). For the same molecule, the inhibition in assay [7] is -4.6% (inactive); in assay [11], 59.1% (active); in assay [15], 6% (inactive). For the same molecule, the superoxide response (% of plate) in [8] is 105% (inactive). Also, the aptamer binding inhibition in assay [9] was 3% (inactive). Besides, the response was 2.02% (inactive) in assay [10] and -3.97% (inactive) in assay [12]. In addition, the binding (% of control) in [13] was 99% (inactive). In assay [14], the efflux inhibition (fraction of control) was 0.3 (inactive). In addition, the differentiation response in assay [16] is 37.4% (inactive).
